Laboratory results reported in PubChem BioAssay AID1508602 (The Scripps Research Institute Molecular Screening Center, 2020).
The campaign covered roughly 650,000 compounds. About 6,800 (1%) were called active. The sample as a whole holds a higher share of actives than the screen did. Unmarked numbers belong to inactive results. Cut-off read from the data, not from the text of the source: active = activation above about 4.9%; inactive = the rest.

target: G-protein coupled receptor 151 (Homo sapiens) (UniProt Q8TDV0); test: activators of human GPR151, primary screen, cell-based, PathHunter beta-arrestin, luminescence (AID 1508602); settings: PathHunter beta-arrestin GPR151 cells, at 11.2 µM, active compounds read high;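 note: 0% = median of compound wells and 100% = cells with positive control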
Sequence (Q8TDV0 whole entry, looked up): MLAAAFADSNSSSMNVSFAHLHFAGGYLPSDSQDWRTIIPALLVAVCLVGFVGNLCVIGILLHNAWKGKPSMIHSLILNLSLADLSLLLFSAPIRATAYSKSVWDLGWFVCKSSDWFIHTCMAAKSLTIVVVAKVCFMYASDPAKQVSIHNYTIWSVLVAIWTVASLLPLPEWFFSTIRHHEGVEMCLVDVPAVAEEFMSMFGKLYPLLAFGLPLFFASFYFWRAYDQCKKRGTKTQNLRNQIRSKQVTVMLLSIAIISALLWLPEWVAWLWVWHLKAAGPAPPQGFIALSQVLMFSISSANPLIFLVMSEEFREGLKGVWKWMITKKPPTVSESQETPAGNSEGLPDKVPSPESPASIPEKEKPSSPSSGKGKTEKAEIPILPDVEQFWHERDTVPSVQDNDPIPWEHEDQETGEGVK

| SMILES | activation |
| --- | --- |
| CCC(=O)Nc1c(C(=O)Nc2ccccc2)oc2ccccc12 | -0.454% |
| COc1ccc(OC)c(NC(=S)Nc2ccccn2)c1 | 9.49% (active) |
| COC(=O)c1c(NC(=O)/C(C#N)=C/c2cccs2)sc2c1CCCC2 | -2.04% |
| CCOc1ccc(-c2nn(-c3ccccc3)cc2C2C(C(=O)OCc3ccccc3)=C(C)NC(C)=C2C(=O)OCc2ccccc2)cc1 | 1.89% |
| CCOc1c(Cl)cc(CNCc2ccccc2)cc1OC | 5.18% (active) |
| NC(=O)c1c(NC(=O)c2ccc(Oc3ccccc3)cc2)sc2c1CCCCC2 | -0.921% |
| Cc1nc(C)c(-c2csc(Nc3ccc(Br)cc3)n2)s1 | -0.252% |
| COc1ccccc1-n1c(C)nc2cc(C(=O)NCc3ccc4c(c3)OCO4)ccc21 | -0.911% |
| Cc1ccccc1-c1cccc(CN2CCC(=O)N(C)CC2)c1 | 0.112% |
| O=C(O)COc1ccc(NC(=O)/C=C/c2ccco2)cc1 | 3.09% |
| COc1cccc(N2CCN(c3ncnc4c3c(-c3ccccc3)cn4-c3ccccc3)CC2)c1 | 1.89% |
| COc1ccccc1NC(=O)C1CC12CCN(Cc1cccc(OCCO)c1)CC2 (stereo not given) | -0.488% |
| Cc1cc(=O)[nH]c(NCCC(=O)O)n1 | 0.811% |
| COc1ccc(O)c(C(=O)/C=C/c2ccc(F)cc2)c1 | -1.75% |
| CC1CCCC(C)N1C(=O)COC(=O)c1ccc(Cl)cc1N (stereo not given) | -1.01% |
| O=C(N/N=C/c1cc(Cl)ccc1O)c1cc(-c2ccccc2)n[nH]1 | 5.58% (active) |
| COc1ccc(-c2noc(N3CCC(C(=O)NCCCN4CCN(C)CC4)CC3)n2)cc1 | 7.49% (active) |
| COc1c(Cl)ccc(Cl)c1C(=O)Nc1cc(C)cc(C)c1 | 0.289% |
| Cc1c(CN2CCCC(N3CCC(CO)CC3)C2)c(=O)n(-c2ccccc2)n1C (stereo not given) | -1.54% |
| C=CCN(c1ccc(C(=O)Nc2ccc(Br)c(Cl)c2)cc1)S(C)(=O)=O | 0.888% |
| COCCn1c(=NC(=O)c2c(C)cnn2C)sc2cc(Cl)ccc21 | -0.961% |
| O=C(CCCOc1ccc(Cl)cc1)NCc1ccco1 | -1.43% |
| CCOc1ccc(NC(=O)N2CCN(CC)CC2)cc1 | 5.53% (active) |

| SMILES | activation |
| --- | --- |
| Cc1ccc(S(=O)(=O)Cn2nnnc2CN2CCN(c3cccc(Cl)c3)CC2)cc1 | -0.91% |
| COCCN1C(=O)CC(CC(=O)N2CCN(C)C[C@@H]2C(C)C)(c2cccc(OC)c2)C1=O (stereo not given in full) | 1.08% |
| CC(=O)c1cccc(-c2nc(NCCOc3ccccc3)c3ncn(-c4ccccc4)c3n2)c1 | 0.401% |
| O=C(NCc1ccsc1)c1ccc(-n2cccc2)cc1 | 6.14% (active) |
| COc1cccc(N2C(=O)C3CCCN3C2c2ccc(F)cc2)c1 (stereo not given) | 1.08% |
| Clc1ccccc1C1C=C(c2ccc(I)cc2)Nc2nnnn21 (stereo not given) | 13.5% (active) |
| COc1ccccc1C(=O)CN1CCN(S(=O)(=O)c2ccc(Cl)cc2)CC1 | 1.49% |
| Cc1cc(N2CCOCC2)ccc1C=C1C(=O)c2ccccc2C1=O | 5.28% (active) |
| Brc1ccc(-c2cc(-c3ccccc3)c3cc(Br)ccc3n2)cc1 | 1.18% |
| COc1cccc(NC(=O)c2cc([N+](=O)[O-])ccc2NC(=O)CNCc2cccnc2)c1 | -1.03% |
| Cc1cncc2cccc(N3CCN(C(=O)C(N)c4ccc(Br)cc4)CC3)c12 (stereo not given) | 1.97% |
| COc1ccccc1N1CCN(c2ncnc3sc(C(=O)Nc4ccc5c(c4)OCCO5)c(C)c23)CC1 | -0.8% |
| Cc1ccc(NC(=O)CCNS(=O)(=O)c2ccc3c(c2)c(=O)n(C)c(=O)n3C)nc1 | -0.3% |
| Cc1ccc(S(=O)(=O)NCc2nc3nc(C)cc(C)n3n2)cc1 | 10.6% (active) |
| CC(=O)COC(=O)CNC(=O)c1ccc(Cl)cc1 | -1.71% |
| Cc1cccc(C)c1OCC(=O)OCCNC(=O)c1cccnc1 | 2.35% |
| Cc1ccc(NC(=O)c2cccc(N(C)C)c2)cc1NC(=O)c1ccc(O)cc1 | 8.84% (active) |
| COc1ccc(/C=C/C(=O)NCCSc2ccccn2)cc1 | -0.668% |
| Oc1ccc(-c2cnc3ccc(NC4CCOCC4)nn23)cc1 | -0.504% |
| CC(C)C(=O)NNS(=O)(=O)c1ccc([N+](=O)[O-])cc1 | 6.82% (active) |
| CCOc1cccc(NC(=O)Cn2nc(-c3ccc4c(c3)OCCO4)ccc2=O)c1 | 8% (active) |
| Cc1ccc(C(=O)COc2ccc(C#N)cc2)c(C)c1 | 0.546% |
| CC(C(=O)NC1CCCC1)n1c2ccccc2c2cn[nH]c(=O)c21 (stereo not given) | 0.687% |

| SMILES | activation |
| --- | --- |
| Cc1cccc(OCCNC(=S)NC(=O)c2cccnc2)c1 | 7.55% (active) |
| COc1ccc(Cn2ccnc2SCC(=O)NCc2ccco2)cc1 | 0.251% |
| O=C(Nc1ccc2c(c1)OCO2)C(c1ccccc1)N(Cc1ccccc1)Cc1ccccc1 (stereo not given) | -0.714% |
| Cc1ccc(NC(=O)C2CCCN(S(=O)(=O)c3ccc4c(c3)oc(=O)n4C)C2)cc1C (stereo not given) | -0.645% |
| COCC(=O)NC(C)c1nnc(SCc2ccccc2C)n1C (stereo not given) | -0.733% |
| COC(=O)c1cc2cc(N)ccc2s1 | 0.191% |
| CCN(CC)CCCNCC(=O)Nc1ncc(C)s1 | -1.43% |
| O=C(O)c1ccc(Br)c(N2C(=O)c3cc(Cl)c(Cl)cc3C2=O)c1 | 0.176% |
| COc1ccc(NC(=O)c2sc3ncnc(N4CCCCC4)c3c2C)cc1OC | 0.695% |
| C=CCn1c(SCC(=O)N2c3ccccc3CC2C)nc2sc(C)c(C)c2c1=O (stereo not given) | 0.176% |
| CCCNc1ncnc2c1nc(Nc1cccc(N(C)C)c1)n2C(C)C | -1% |
| COc1ccc(NC(=O)c2cc3cccc(OC)c3oc2=O)cc1OC | -1.45% |
| CCCOC(=O)C1=C(C)NC(=O)NC1c1ccccc1 (stereo not given) | -1.76% |
| COc1ccccc1Nc1nc(-c2ccc(Br)cc2)cs1 | -0.402% |
| O=C(Nc1cc(Cl)cc(Cl)c1)c1ccc(F)c(S(=O)(=O)NCc2ccco2)c1 | 0.664% |
| COc1ccccc1C1CCCN1C(=O)C1CC(Cc2ccc(F)cc2)=NO1 (stereo not given) | 1.31% |
| COc1cc(C2C(C#N)=C(N)Oc3c2c(C)nn3-c2ccccc2)ccc1OCC#N (stereo not given) | 0.152% |
| c1ccc(-c2ccc(OCCCNCCN3CCOCC3)cc2)cc1 | 7.78% (active) |
| COC(=O)c1ccc2c(=O)nc3c(-c4ccccc4)n[nH]n3c2c1 | -1.93% |
| CCCNC(=O)c1ccc(Cl)cc1[N+](=O)[O-] | 1.13% |
| O=C(NCc1ccc2c(c1)OCO2)c1ccc(I)cc1 | -1.11% |
| CC1=C(C(=O)Nc2ccccc2C(F)(F)F)C(c2ccccn2)C2=C(CC(C)(C)CC2=O)N1 (stereo not given) | 0.421% |
| CCCCSC1=C(C#N)C(c2ccc(OC)cc2)C2=C(CC(C)(C)CC2=O)N1 (stereo not given) | 1.78% |

| SMILES | activation |
| --- | --- |
| CC(C)N(CCNC(=O)c1cccc(-c2cccs2)n1)C(C)C | -1.28% |
| Cc1[nH][nH]c(=O)c1C(c1ccc(-c2ccc(F)cc2[N+](=O)[O-])o1)c1c(C)[nH][nH]c1=O | 6.05% (active) |
| CNC(=O)c1c(NC(=O)c2ccc(OC)cc2)sc2c1CCCCC2 | -1.51% |
| COCCn1c(C)cc(C(=O)COC(=O)C2COc3ccccc3O2)c1C (stereo not given) | 0.229% |
| C1CCC(Nc2nc3nonc3nc2NC2CCCCC2)CC1 | -0.129% |
| COc1cc(-c2cncc(-c3cccc(C(=O)NCCN(C)C)c3)n2)cc(OC)c1OC | -0.823% |
| O=C(N/N=C/c1cccc(Cl)c1Cl)c1ccc(O)cc1 | 0.598% |
| COc1cccc(CNC(=O)CCC(=O)N2CC(C)Oc3ccc(C)cc32)c1 (stereo not given) | 0.215% |
| O=C1N[C@@H](COCc2ccccc2)C(=O)N2C[C@@H](NCc3ccsc3)C[C@@H]12 | 1.22% |
| O=C(O)CC(NS(=O)(=O)Cc1ccccc1)c1ccc(F)cc1 (stereo not given) | 1.1% |
| C#CCN1C(=O)S/C(=C/c2cc(Cl)c(O)c(OC)c2)C1=O | 2.53% |
| Cc1ccc(C(=O)Oc2ccccc2/C=N/N=C2\NC(=O)C(CC(=O)O)S2)cc1 (stereo not given) | 7.49% (active) |
| Cc1ccc(CN(C)Cc2nc3sc4c(c3c(=O)[nH]2)CCC4)o1 | 0.643% |
| COc1cccc(/C=C(/C#N)C(=O)Nc2ccc(F)cc2)c1O | 0.228% |
| CSC1=C(C#N)C(c2ccc(Cl)cc2Cl)CC(=O)N1 (stereo not given) | -1.96% |
| CNC(=O)C(=O)Nc1cc(OC)ccc1OC | -0.733% |
| Cc1ccc(NC(=O)CSc2nc3cc4c(cc3cc2C#N)OCCO4)cc1 | -1.17% |
| Cc1cccc(NC(=S)N(CCCN2CCCC(C)C2)Cc2cccs2)c1 (stereo not given) | 2.67% |
| CCOC(=O)C1=C(C)N(c2ccc(C)cc2)C(=O)/C1=C\c1ccc(OC)cc1 | -0.542% |
| COc1ccc(-c2noc(N3CCCC(C(=O)NCCCN4CCC(C)CC4)C3)n2)cc1 (stereo not given) | -1.28% |
| c1ccc2c(c1)CCC2Nc1nncc(-c2ccc3c(c2)OCO3)n1 (stereo not given) | 0.54% |
